PubChem BioAssay AID1359 (The Scripps Research Institute Molecular Screening Center, 2008)
In all, about 220,000 compounds went through this assay and about 970 (0.44%) were called active. The sample as a whole holds a higher share of actives than the screen did. A number with no mark means an inactive call. Cut-off read from the data, not from the text of the source: active = activation above about 27%; inactive = the rest.

Each compound was assayed against Neuropeptide Y receptor type 2 (Homo sapiens) (UniProt P49146) (assay: NPY-Y2 potentiators or agonists, primary screen, cell-based (AID 1359;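 note: cells stimulated with NPY near EC25 plus isoproterenol at EC100; 0% = vehicle plus submaximal agonist and 100% = vehicle plus saturating agonist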)). Conditions: cells expressing NPY-Y2, potentiator/agonist read-out; at 3.6 µM; stronger effect = higher value.
Chain of Neuropeptide Y receptor type 2 (Homo sapiens) (P49146 whole entry, looked up): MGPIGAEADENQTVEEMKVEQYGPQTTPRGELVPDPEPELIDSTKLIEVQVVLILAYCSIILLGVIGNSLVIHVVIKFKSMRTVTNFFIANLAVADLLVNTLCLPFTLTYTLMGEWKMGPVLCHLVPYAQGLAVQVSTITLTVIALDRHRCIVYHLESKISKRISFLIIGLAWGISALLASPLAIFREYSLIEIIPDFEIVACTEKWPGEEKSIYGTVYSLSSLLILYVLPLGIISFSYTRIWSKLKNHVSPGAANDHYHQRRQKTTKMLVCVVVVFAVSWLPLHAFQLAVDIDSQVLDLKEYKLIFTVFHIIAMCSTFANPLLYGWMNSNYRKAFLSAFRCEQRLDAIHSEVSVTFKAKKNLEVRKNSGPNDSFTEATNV

Row | Compound | activation
1 | CC1(C)Cc2c(C#N)c(N3CCNCC3)nc(-c3ccco3)c2CS1 | 54.8% (active)
2 | CN(C)P(=S)(Nc1ccccc1)C(Cl)(Cl)Cl (stereo not given) | 3.95%
3 | Cn1c(O)c(C(=Nc2ccc(F)cc2)c2ccccc2)c(=O)n(C)c1=O | -10.2%
4 | CCN1CC2C3CCC(C)(O3)C2C1 (stereo not given) | 3.85%
5 | CCCCCCCCCCCCn1ccc(=N)cc1 | -3.31%
